An excerpt weighted towards active compounds, which were near 4.7% of everything screened.
TIM10 inh = growth inhibitors of isogenic TIM10 control yeast, primary screen, counter-screen for tim10-1 yeast inhibitor project, luminescence, uHTS | inhibition, % at 10 µM | 1.4% of 330,000 active | S. cerevisiae TIM10 strain growth, BacTiter-Glo luminescence, 24 h | AID 463195, 2010;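 active = inhibition of 40% or more at the single tested concentration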;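 also: wild-type TIM10 isogenic control strain grown at permissive 25 °C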
tim23-1 inh = growth inhibitors of tim23-1 mutant yeast, primary screen, luminescence, uHTS | AID 463212, 2010 | S. cerevisiae tim23-1 growth, BacTiter-Glo luminescence, 24 h | inhibition, % at 20 µM | 1.3% of 330,000 active;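 active = growth inhibition of the mutant yeast at or above 50%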;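 also: temperature-sensitive mutant grown at 25 °C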
tim10-1 inh = growth inhibitors of tim10-1 mutant yeast, primary screen, luminescence, uHTS; inhibition, % at 20 µM; AID 463190, 2010; 2.2% of 330,000 active; S. cerevisiae tim10-1 ts strain growth, BacTiter-Glo, 24 h;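 active = inhibition of at least 40%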;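 also: mutant grown at 25 °C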
PfHsp90 set2 = growth inhibition of PfHsp90-expressing yeast, primary screen, antimalarial PfHsp90 inhibitor project, S. cerevisiae, BacTiter-Glo luminescence, single point, set 2. BacTiter-Glo ATP, 48 h; yeast lacking PDR1 and PDR3 efflux regulators. inhibition, % at 9.4 µM. 0.32% of 310,000 active. AID 504621, 2011;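 active = every replicate shows inhibition above about 80%, whatever the replicate mean, limit read from the data; inconclusive = mean inhibition reaches the set limit but some replicate falls short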
SKKanGAS inh = S. pyogenes SKKanGAS growth inhibitors in kanamycin, primary screen, streptokinase expression inhibitor project, SKKanGAS strain, BacTiter-Glo luminescence | 6 h | inhibition, % at 7.5 µM | 1.3% of 300,000 active;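 active = mean replicate score, as percent of positive control median, at least 50; inconclusive = mean below 50 but one replicate at or above 50; inactive = mean and every replicate below 50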;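 also: strain carries kanamycin resistance gene driven by streptokinase promoter and grows in 40 µg/ml kanamycin; loss of luminescence reflects streptokinase promoter inhibition or plain growth inhibition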
Calb FLC = C. albicans growth inhibition with fluconazole, primary screen, CaCi-2 strain, Alamar Blue fluorescence. 0.57% of 300,000 active. AID 1979, 2009. C. albicans CaCi-2 (fluconazole-resistant clinical isolate) + fluconazole, 48 h. growth inhibition, % (no concentration beside the values);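 active = growth inhibition above about 58% in most replicates, limit read from the data, passing the limit was not always enough; inconclusive = exactly half the replicates above a set limit; inactive = most replicates below a set limit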;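 also: all wells also contain fluconazole at 8 µg/ml as a sub-toxic cotreatment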
tim10-1 confirm = growth inhibitors of tim10-1 mutant yeast, confirmation, single concentration, luminescence, S. cerevisiae | inhibition, % at 20 µM | S. cerevisiae tim10-1 ts strain growth, BacTiter-Glo, 24 h | shares compounds with tim10-1 inh | 56% of 7,400 active;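 active = inhibition of yeast growth at or above a set limit in either of two repeat tests at 20 µM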;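 also: tim10-1 mutant grown at permissive 25 °C to find synthetic lethal compounds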
tim10 confirm = growth inhibitors of wild-type TIM10 yeast, confirmation, counter-screen for tim10-1 synthetic lethality project, single concentration, luminescence, S. cerevisiae | shares compounds with TIM10 inh | S. cerevisiae tim10 strain growth, BacTiter-Glo luminescence, 24 h | inhibition, % at 10 µM | 63% of 4,600 active | AID 463215, 2010;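 active = inhibition of yeast growth at or above a set limit in either of two replicates at 10 µM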; also: this counterscreen used the strain with wild-type TIM10
tim23-1 conf = tim23-1 mutant yeast growth inhibitors, confirmation, luminescence, single concentration. AID 463218, 2010. inhibition, % at 20 µM. shares compounds with tim23-1 inh. 83% of 4,400 active. S. cerevisiae tim23-1 growth, BacTiter-Glo luminescence, 24 h;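 active = inhibition above about 39% in either of two replicate wells at 20 µM, limit read from the data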;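 also: temperature-sensitive tim23-1 mutant grown at 25 °C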
Of the large screens only hits and unclear results are named; the others gave an inactive call (follow-up assays come after a bar, where shown).

Cc1cccc(N(C)S(=O)(=O)c2ccc3c(c2)C(C)(C)C(=O)N3C)c1	none
O=C(Nc1ccc(OCC(=O)N2CCC(Cc3ccccc3)CC2)cc1)c1ccco1	TIM10 inh 68, tim23-1 inh 72, tim10-1 inh 59 | tim10-1 confirm 60 | tim10 confirm 43 | tim23-1 conf 79
Cc1ccc(Nc2nc(Cl)nc(N(C)C#N)n2)cc1	tim23-1 inh 59, tim10-1 inh 50 | tim10-1 confirm 47 | tim23-1 conf inactive
COc1ccc(-n2cnc3cc(NCc4cccs4)ccc32)cc1	tim23-1 inh 58, tim10-1 inh 40 | tim10-1 confirm inactive | tim23-1 conf 41
O=C(COC(=O)Cc1c(F)cccc1Cl)NCc1ccc2c(c1)OCO2	none (no result: SKKanGAS inh, Calb FLC)
CCN(CC)c1ccc(/C=N/NC(=S)NCc2ccco2)cc1	TIM10 inh 46, tim23-1 inh 51, tim10-1 inh 42 | tim10-1 confirm 34 | tim10 confirm inactive | tim23-1 conf 40
CCCc1nn2c(=O)cc(CSCC(=O)Nc3ccccc3OC)nc2s1	none
C=CCOC(=O)C(C#N)c1nc2ccccc2nc1N1CCN(Cc2ccccc2)CC1 (stereo not drawn)	tim23-1 inh 50.3, tim10-1 inh 46.5 (no result: SKKanGAS inh) | tim10-1 confirm 36.4 | tim23-1 conf 43.5
COc1ccc(CCNc2oc(-c3ccco3)nc2C#N)cc1	TIM10 inh 52, tim23-1 inh 64, tim10-1 inh 42 | tim10-1 confirm inactive | tim10 confirm 37 | tim23-1 conf 68
O=c1oc2cc(Oc3c([N+](=O)[O-])cc(C(F)(F)F)cc3[N+](=O)[O-])ccc2c2c1CCCC2	TIM10 inh 68.5, tim23-1 inh 75.9, tim10-1 inh 71.9 (no result: PfHsp90 set2) | tim10-1 confirm 64.6 | tim10 confirm 73.5 | tim23-1 conf 78.7
CCCOc1ccc(N)cc1N	tim23-1 inh 56, tim10-1 inh 50 | tim10-1 confirm inactive | tim23-1 conf inactive
COc1ccc(N(CC(=O)Nc2ccccc2F)S(=O)(=O)c2ccc(OC)c(OC)c2)cc1	none
CCOc1cccc(NC(=O)/C(C#N)=C\c2cccnc2)c1	TIM10 inh 52, tim23-1 inh 81, tim10-1 inh 61 | tim10-1 confirm 40 | tim10 confirm 48 | tim23-1 conf 79
CCCC(=O)c1ccc(N2CCN(C(=O)c3ccccc3Br)CC2)c(F)c1	tim23-1 inh 52, tim10-1 inh 46 | tim10-1 confirm 38 | tim23-1 conf 47
CCCCOC(=O)Sc1nc2ccccc2o1	TIM10 inh 64, tim23-1 inh 74, tim10-1 inh 49 | tim10-1 confirm 49 | tim10 confirm 43 | tim23-1 conf 44
O=C(Nc1nnc(S(=O)(=O)N2CCCCCC2)s1)c1ccccc1F	tim23-1 inh 56, tim10-1 inh 47 | tim10-1 confirm 32 | tim23-1 conf 55
NNC(=O)c1[nH]c2ccc(Cl)cc2c1-c1ccccc1	tim23-1 inh 61, tim10-1 inh 51 | tim10-1 confirm 52 | tim23-1 conf 42
c1ccc(-n2cnc3cc(NCc4cccs4)ccc32)cc1	TIM10 inh 52, tim23-1 inh 51, tim10-1 inh 46 | tim10-1 confirm 33 | tim10 confirm 46 | tim23-1 conf 70
NNC(=O)COc1ccc(-c2nccc(-c3ccc(F)cc3)n2)cc1	tim23-1 inh 55, tim10-1 inh 49 | tim10-1 confirm inactive | tim23-1 conf 41
COc1ccc(S(=O)(=O)N(C)C2(C)CCS(=O)(=O)C2)cc1OC (stereo not drawn)	none
CCn1c(C(=O)NC(C)c2ccc3c(c2)OCCO3)cc2sccc21 (stereo not drawn)	tim23-1 inh 53, tim10-1 inh 44 | tim10-1 confirm 32 | tim23-1 conf 46
CCn1ccc2cc(OC)ccc2c1=S	none (no result: PfHsp90 set2)
Cc1ccc(NC(=O)COC(=O)C2(C)CC2(Cl)Cl)cc1S(=O)(=O)N1CCOCC1 (stereo not drawn)	none (no result: PfHsp90 set2, SKKanGAS inh, Calb FLC)
Cc1ccc(/C=C2/C(=O)ON=C2c2ccccc2)o1	tim23-1 inh 74, tim10-1 inh 52 | tim10-1 confirm 40 | tim23-1 conf 76
Cc1cccc(/C=C2\Sc3ccc(C(=O)N4CCC(C(N)=O)CC4)cc3N(C)C2=O)c1	none
COCCNC(=O)/C(C#N)=C/c1c(F)cccc1Cl	TIM10 inh 65.7, tim23-1 inh 81.8, tim10-1 inh 63.3 | tim10-1 confirm 55.5 | tim10 confirm 63.0 | tim23-1 conf 76.8
CC(=O)c1c(OCC(=O)O)ccc2c(C)cc(=O)oc12	none
CC(=O)c1cccc(NC(=S)NC(=O)c2ccccc2)c1	none
COc1ccccc1C1CC(c2ccccc2)=NN1C(=O)c1ccccc1 (stereo not drawn)	tim23-1 inh 62, tim10-1 inh 42 | tim10-1 confirm 46 | tim23-1 conf 52
Cc1cc(C)c2c(CCl)cc(=O)oc2c1	TIM10 inh 42, tim23-1 inh 62, tim10-1 inh 49 (no result: PfHsp90 set2) | tim10-1 confirm 40 | tim10 confirm 40 | tim23-1 conf 53
Cc1ccc(Nc2nc(-c3c(C)nc4ccccn34)cs2)cc1	TIM10 inh 58, tim23-1 inh 54, tim10-1 inh 51 | tim10-1 confirm 32 | tim10 confirm 58 | tim23-1 conf 43
Cc1ccc(-c2nc(COC(=O)C3=NN(c4ccccc4)C(=O)CC3)cs2)cc1	none (no result: SKKanGAS inh, Calb FLC)
O=c1cc(C(Cl)(Cl)Cl)oc2c1ccc1ccccc12	tim23-1 inh 51.7, tim10-1 inh 44.1 | tim10-1 confirm inactive | tim23-1 conf 49.3
Cc1ccc(NS(=O)(=O)c2cc(Br)cnc2N)c(Cl)c1	none
COc1ccc(CNC(=O)c2ccc(NC(=O)C3=CSCCO3)cc2)cc1	none
COc1ccc(N(C(=O)c2ccncc2)S(=O)(=O)c2ccc(OC)c(OC)c2)cc1	none

From PubChem
